We go through three compounds from PubChem BioAssay (NCI).

Compounds without any hit were thinned out: in the full panel of roughly 83,000, 20% have a hit.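 Step 1: grow cells in 96-well plates. Step 2: add test compound at a single concentration. Step 3: incubate 48 h. Step 4: record percent growth.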 Calls of active or inactive are those of the source. How the source made its calls: active means growth percent below 10; inactive means the rest.

The assay has as its system MDA-MB-468 breast. Briefly: NCI-60 one-dose screen, 48 h (100 = growth as untreated, 0 = no growth, -100 = all killed). The settings on record: 10 µM unless noted.
Consider `O=C(N/N=C/c1ccc(Cl)cc1)c1ccc(NC(=O)c2ccccn2)cc1`, for which the growth is 78.2% (inactive).
Take `CN(C)CCC(O)(Cc1ccccc1)c1ccccc1` (stereo not drawn): the growth is 110% (inactive).
Regarding `O=C(Nc1ccc(F)cc1F)c1cc(Br)ccc1O`, the growth was -19.6% (active).
